These results are taken from PubChem BioAssay AID1345085 (National Center for Advancing Translational Sciences (NCATS), 2018).

SMILES strings stand for the structures. Results filed as inconclusive are left out. The source made the active and inactive calls. Calls follow the shape of the dose curve; as a rule, active = well fitted cell-killing curve with a large enough effect; inconclusive = small, poorly fitted or top-dose-only effect, or effect the other way; inactive = no such curve, though single readings can be large or run the other way. *1 amine or outer side, *2 acyl side, *3 side chain or, on linkers, in order; H or OH if unused. Where a SMILES comes first, the peptide text is derived from it. Bridges are numbered along the chain shown (N, C = ends). Roman numbers before positions name the chains, in order. [ ]: non-standard residue; d: D form. Actinocin(9to1) = Cc1c2oc3c(C)ccc(C(=O)[*:1])c3nc-2c(C(=O)[*:2])c(N)c1=O; NMeV = CN[C@H](C(=O)O)C(C)C; Sar = CNCC(=O)O
Potency is read from the fitted curve at half-maximal effect.

The experiment relates to Tov-21-G. The experiment is described as follows: Confirmatory qHTS for gynecologic anti-cancer compounds from libraries of approved drugs and bioactive compounds. Also: nearly all actives have a fitted effect of over 55% in size. The note with it: gynecologic cancer cell panel viability, ATPlite luminescence, 48 h; series mostly up to 57.7 µM. The method, boiled down:
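Viability is measured as ATP-dependent luciferase light using ATPlite, read 15 min after reagent addition at room temperature. Compounds, in DMSO, span 57.5 uM down to 0.977 nM over 11 threefold steps for 48 h.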
Background: qHTS replaces the single test concentration by a dilution series.
`CC(C)n1c(/C=C/[C@@H](O)C[C@@H](O)CC(=O)O)c(-c2ccc(F)cc2)c2ccccc21`: the Potency result was “inactive”.

On to `CC(C)Nc1cc(-c2c[nH]c(C(=O)N[C@H](CO)c3cccc(Cl)c3)c2)c(Cl)cn1`, for which the Potency was 24300 nM (active).

`NC(=O)Nc1cc(-c2cccc(F)c2)sc1C(=O)NC1CCCNC1` (configuration not stated): the Potency was 3430 nM (active).

On to `CCc1c2c(nc3ccc(O)cc13)-c1cc3c(c(=O)n1C2)COC(=O)[C@]3(O)CC`, for which the Potency was 1090 nM (active).

Turning to `Cc1ccc(C(=O)Nc2ccc(CN3CCN(C)CC3)c(C(F)(F)F)c2)cc1C#Cc1cnc2[nH]ncc2c1`, the Potency is 27.3 nM (active).

On to `COc1cc(-c2nn(C3CCC(N4CCN(C(C)=O)CC4)CC3)c3ncnc(N)c23)ccc1NC(=O)c1cc2ccccc2n1C` (configuration not stated), for which the Potency is 1090 nM (active).

Consider `COc1ccc(-c2ccc3c(N4CCOCC4C)nc(N4CCOCC4C)nc3n2)cc1CO` (configuration not stated), for which the Potency result is “inactive”.

For `Nc1ccccc1NC(=O)c1ccc(CNC(=O)OCc2cccnc2)cc1`, the Potency is 7690 nM (active).

`COc1ccccc1N1CCN(CC(O)COc2cccc3ccccc23)CC1` (configuration not stated): the Potency result was “inactive”.

Regarding `CN1CCN(Cc2ccc(NC(=O)Nc3ccc(Oc4cc(NC(=O)C5CC5)ncn4)cc3)cc2C(F)(F)F)CC1`, the Potency was 432 nM (active).

Take `C[C@]12CCC(=O)C=C1CC[C@@H]1[C@@H]2[C@@H](O)C[C@@]2(C)[C@H]1CC[C@]2(O)C(=O)CO`: the Potency result was “inactive”.

`CC[C@@]1(O)C(=O)OCc2c1cc1n(c2=O)Cc2c-1nc1ccccc1c2/C=N/OC(C)(C)C`: the Potency is 611 nM (active).

Consider `CCc1nc(C(N)=O)c(Nc2ccc(N3CCC(N4CCN(C)CC4)CC3)c(OC)c2)nc1NC1CCOCC1`, for which the Potency is 2670 nM (active).

As for `Fc1cc(-c2cccc3ncc(-c4cnn(C5CCNCC5)c4)nc23)cc(F)c1CN1CCOCC1`, the Potency was 12200 nM (active).

Regarding `CN(C)/N=N/c1nc[nH]c1C(N)=O`, the Potency result was “inactive”.

For the compound `NS(=O)(=O)c1ccc(Nc2nc(OCC3CCCCC3)c3[nH]cnc3n2)cc1`, the Potency result is “inactive”.

With `Cc1cc(Nc2cc(N3CCN(C)CC3)nc(/C=C/c3ccccc3)n2)n[nH]1`, the Potency is 1720 nM (active).

For the compound `Nc1nc(Cl)nc2c1ncn2C1OC(CO)C(O)C1F` (configuration not stated), the Potency is 3430 nM (active).

`COc1cc(N2CCC(N3CCN(C)CC3)CC2)ccc1Nc1ncc(Cl)c(Nc2ccccc2S(=O)(=O)C(C)C)n1`: the Potency is 6110 nM (active).

In the case of `O=C(NOC[C@H](O)CO)c1ccc(F)c(F)c1Nc1ccc(I)cc1F`, the Potency was 1720 nM (active).

With `Cc1csc(NC(=O)c2sc3nc4c(c(C(F)(F)F)c3c2N)CCC4)n1`, the Potency was 1930 nM (active).

As to `COc1ccc(-c2cc3nccn3c(Nc3ncccc3C(N)=O)n2)cc1OC`, the Potency was 4850 nM (active).

Consider `Cc1nc(NC(=O)N2CCCC2C(N)=O)sc1-c1ccnc(C(C)(C)C(F)(F)F)c1` (configuration not stated), for which the Potency was 10900 nM (active).

With `CC(C)C[C@H](NC(=O)[C@@H](NC(=O)c1cccc(-c2ccccc2)n1)[C@@H](C)O)B(O)O`, the Potency is 1720 nM (active).

For `CCOc1cc2ncc(C#N)c(Nc3ccc(F)c(Cl)c3)c2cc1NC(=O)/C=C/CN(C)C`, the Potency was 2170 nM (active).

For `C=CC(=O)Nc1cccc(Oc2nc(Nc3ccc(N4CCN(C)CC4)cc3)ncc2Cl)c1`, the Potency was 3850 nM (active).

For the compound `Cc1c2oc3c(C)ccc(C(=O)N[C@@H]4C(=O)N[C@H](C(C)C)C(=O)N5CCC[C@H]5C(=O)N(C)CC(=O)N(C)[C@@H](C(C)C)C(=O)O[C@@H]4C)c3nc-2c(C(=O)N[C@@H]2C(=O)N[C@H](C(C)C)C(=O)N3CCC[C@H]3C(=O)N(C)CC(=O)N(C)[C@@H](C(C)C)C(=O)O[C@@H]2C)c(N)c1=O` (I: T[dV]P[Sar][NMeV] / II: T[dV]P[Sar][NMeV]; ester I:1-I:C, II:1-II:C; linker I:N-II:N via Actinocin(9to1)), the Potency was 685 nM (active).

As for `Nc1ccn([C@@H]2O[C@H](CO)[C@@H](O)C2(F)F)c(=O)n1`, the Potency is 6110 nM (active).

For `COc1ccc(OC)c(-c2nnc3ccc(-c4ccc(OC)c(O[C@@H]5CCOC5)c4)nn23)c1`, the Potency entry is “inactive”.

With `NS(=O)(=O)OC[C@@H]1C[C@@H](n2ccc3c(N[C@H]4CCc5ccccc54)ncnc32)C[C@@H]1O`, the Potency is 1720 nM (active).

`CCC1=CC2CN(C1)Cc1c([nH]c3ccccc13)[C@@](C(=O)OC)(c1cc3c(cc1OC)N(C)[C@H]1[C@@](O)(C(=O)OC)[C@H](OC(C)=O)[C@]4(CC)C=CCN5CC[C@]31[C@@H]54)C2` (some centres not stated): the Potency is 2370 nM (active).

On to `COc1cc2c(Nc3ccc(NC(=O)c4ccccc4)cc3)ncnc2cc1OCCCN1CCOCC1`, for which the Potency is 19300 nM (active).
